Molecules are shown by their SMILES. Inconclusive results are not listed. Calls of active or inactive are those of the source. Rule for the calls: active = hit-call score of the fitted dose curve at least 0.9, where 1 is the maximum; inconclusive = response in the unintended direction; inactive = score below 0.9. *1 amine or outer side, *2 acyl side, *3 side chain or, on linkers, in order; H or OH if unused. Where a SMILES comes first, the peptide text is derived from it. Bridges are numbered along the chain shown (N, C = ends). Roman numbers before positions name the chains, in order. [ ]: non-standard residue; d: D form. Actinocin(9to1) = Cc1c2oc3c(C)ccc(C(=O)[*:1])c3nc-2c(C(=O)[*:2])c(N)c1=O; NMeV = CN[C@H](C(=O)O)C(C)C; Sar = CNCC(=O)O

This experiment has as its system SRY-box transcription factor 2 (SOX2) Protein Expression, Deisenroth Lab, SOX2 (gene 6657). The experiment can be described thus: CCTE_Deisenroth_DEVTOX-GLR_Endo_SOX2: CCTE's DevTox GLR-Endo Assay Evaluation of SRY-box transcription factor 2 (SOX2) Protein Expression, Deisenroth Lab (AID 2284412). The method, then:
CCTE_Deisenroth_DEVTOX-GLR_Endo assay is a cell-based, multiplex-readout assay that uses RUES2-GLR, a human pluripotent cell line, with measurements taken at 48 hours after chemical dosing in a 384-well microplateCCTE_Deisenroth_DEVTOX-GLR_Endo_SOX2 is 1 of 4 assay components calculated from the CCTE_Deisenroth_DEVTOX-GLR_Endo assay and it measures the percentage of cells in an ectoderm state. Using a type of inducible fluorescent protein reporter, gain-of-signal activity can be used to understand changes in gene expression with fluorescent microscopy. The percentage SOX2+ cells are determined by calculating the number of SOX2+ cells divided by the cell count. To generalize the intended target to other relatable targets, this assay component is annotated to the transcription factor intended target family, where the subfamily is SRY-related HMG-box.Data from the assay component CCTE_Deisenroth_DEVTOX-GLR_Endo_SOX2 was analyzed as 1 assay endpoint. The endpoint is the percent SOX2+ cell population minus the 0.2% DMSO control in the CCTE_Deisenroth_DEVTOX-GLR_Endo assay. Furthermore, this assay endpoint can be referred to as a secondary readout, because this assay has produced multiple assay endpoints where this one serves as a measure of ectoderm differentiation.
All assay protocols are aligned to the DevTox GLR-Endo assay workflow. Cells are seeded into 384-well microplates for 24 hours prior to initiating differentiation in defined media for a total duration of 48 hours. A total of two chemical exposures are administered in 24-hour intervals during the 48-hour differentiation period. At the assay termination point, cells are fixed and stained with a fluorescent dye demarcating the nucleus. High-content imaging is used to acquire brightfield and fluorescent channel images across 5 fields per well. Cell identification and mean biomarker fluorescence intensities are calculated with image analysis software to determine the total cell counts for viability assessment and the biomarker expression frequency for each lineage-dependent assay. A typical experimental design tests a 10-point concentration series (1 nM - 200 uM) for 28 compounds in single technical replicate. Assay plate controls include non-differentiated pluripotent cells (baseline control), lineage-specific differentiated cells (differentiation control), and DMSO solvent exposed differentiated cells (solvent control). Experiments typically comprise a minimum of four experimental replicates (n=4).
For `CC1=C(/C=C/C(C)=C/C=C/C(C)=C\C(=O)O)C(C)(C)CCC1`, the half-maximal activity concentration (AC50) is 69.5 µM (active). With `CNC(=O)c1cc(Oc2ccc(NC(=O)Nc3ccc(Cl)c(C(F)(F)F)c3)cc2)ccn1` the figure was 1.45 µM (active); with `Cc1c2oc3c(C)ccc(C(=O)N[C@@H]4C(=O)N[C@H](C(C)C)C(=O)N5CCC[C@H]5C(=O)N(C)CC(=O)N(C)[C@@H](C(C)C)C(=O)O[C@@H]4C)c3nc-2c(C(=O)N[C@@H]2C(=O)N[C@H](C(C)C)C(=O)N3CCC[C@H]3C(=O)N(C)CC(=O)N(C)[C@@H](C(C)C)C(=O)O[C@@H]2C)c(N)c1=O` (I: T[dV]P[Sar][NMeV] / II: T[dV]P[Sar][NMeV]; ester I:1-I:C, II:1-II:C; linker I:N-II:N via Actinocin(9to1)), 0.00162 µM (active); with `Cc1nc(Nc2ncc(C(=O)Nc3c(C)cccc3Cl)s2)cc(N2CCN(CCO)CC2)n1`, 3.15 µM (active). Turning to `O=C1Cc2cc(CCN3CCN(c4nsc5ccccc45)CC3)c(Cl)cc2N1`, the AC50 is 6.29 µM (active).

Consider `CCCCCN=C(N)N/N=C/c1c[nH]c2ccc(OC)cc12`, for which the AC50 is 100 µM (active). For `Cc1ccc(NC(=O)c2ccc(CN3CCN(C)CC3)cc2)cc1Nc1nccc(-c2cccnc2)n1` the value was 25.6 µM (active); for `Cc1nc2sccn2c(=O)c1CCN1CCC(=C(c2ccc(F)cc2)c2ccc(F)cc2)CC1`, 20.4 µM (active). With `COc1cc2c(Nc3ccc(Br)cc3F)ncnc2cc1OCC1CCN(C)CC1` the figure was 8.62 µM (active); with `CCN(CC)CCNC(=O)c1c(C)[nH]c(/C=C2\C(=O)Nc3ccc(F)cc32)c1C`, 2.5 µM (active); with `COc1cc2ncnc(Nc3ccc(F)c(Cl)c3)c2cc1OCCCN1CCOCC1`, 10.9 µM (active). With `CN1CCN2c3ccccc3Cc3ccccc3C2C1` (configuration not stated) the figure was 89.7 µM (active).

What is called AC50 is the concentration giving half of the maximal activity seen.

Source of the values: PubChem BioAssay (EPA / NIEHS).
